TbPYK inhibitor = inhibitors of Trypanosoma brucei pyruvate kinase; Q57TT1; TbPYK enzyme, Kinase-Glo Plus ATP luminescence, 45 min; Potency, µM (doses to about 76.8 µM), for inactives: top-dose activity, negative = inhibition, actives largely listed as inhibitors; AID 624173; 410,000 compounds, 0.12% hits; also: potency is read from the fitted curve at half-maximal effect; % is scaled to controls: 0 for no effect and ±100 for the full control effect; nearly all actives have a fitted effect of over 50% in size
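Luminescence from Kinase-Glo Plus, added after a 45-minute room-temperature reaction, served as the end-point read-out. The enzyme and substrate were preincubated with compound before ADP (130 uM final) initiated turnover. Concentration-effect curves came from normalized qHTS data.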
RE007 growth inh = less growth of the S. pombe RE007 Vpr strain. S. pombe RE007 Vpr strain, BacTiter-Glo ATP luminescence, 24 h. Potency, µM (highest dose often 92.2 µM), inactives show top-dose activity change, negative = less growth, most hits filed as inhibitors. 360,000 compounds, 0.21% hits; active = well fitted falling curve with a large enough effect; inconclusive = small, poorly fitted or top-dose-only effect; inactive = no such curve, though single readings can be large or run the other way; also: potency is read from the fitted curve at half-maximal effect; % is scaled to controls: 0 for no effect and ±100 for the full control effect; nearly all actives have a fitted effect of over 50% in size
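Fission yeast RE007 carrying one integrated HIV-1 vpr copy, seeded at OD 0.01 in PMG+AL medium with 23 nL pinned compound. Grown 24 h at 30 degrees; viability read by BacTiter-Glo luminescence after 5 min.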
CHX counter = counter-screen for Shiga toxin inhibitors: cycloheximide protein synthesis inhibition | cell reporter, cycloheximide protein synthesis inhibition counterscreen | max response, % | 300,000 compounds, 12% hits | AID 2314; in the data active = max response mostly above about 13%, no sharp cut-off; inactive = mostly below about 14%; also: read at 38.3 µM for the half of the compounds with a filed dose; 0% is about no effect
Shiga toxin inh = Shiga toxin inhibition. 290,000 compounds, 9.2% hits. Vero cells, Shiga toxin protein synthesis inhibition reporter. inhibition, % at 38.7 µM; in the data active = inhibition mostly above about 28%, no sharp cut-off; inactive = mostly below about 43%; also: 0% is about no effect
FBPA Giardia inh = blocks Giardia fructose-bisphosphate aldolase activity | A8B2U2 | purified Giardia FBPA | Potency, µM (highest dose often 59.6 µM), for inactives: at the top dose activity, negative = inhibition, usual class: inhibitors | 290,000 compounds, 0.71% hits; also: potency is read from the fitted curve at half-maximal effect; % is scaled to controls: 0 for no effect and ±100 for the full control effect; nearly all actives have a fitted effect of over 55% in size
Target sequence (A8B2U2 whole entry, looked up): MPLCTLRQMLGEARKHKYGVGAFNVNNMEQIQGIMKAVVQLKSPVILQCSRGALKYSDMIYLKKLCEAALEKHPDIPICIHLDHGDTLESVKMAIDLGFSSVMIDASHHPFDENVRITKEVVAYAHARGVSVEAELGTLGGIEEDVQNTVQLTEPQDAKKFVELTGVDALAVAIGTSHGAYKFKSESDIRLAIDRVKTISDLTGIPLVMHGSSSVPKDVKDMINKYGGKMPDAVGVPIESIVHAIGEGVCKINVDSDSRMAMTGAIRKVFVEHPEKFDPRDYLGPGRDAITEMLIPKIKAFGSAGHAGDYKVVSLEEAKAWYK
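40 nM FBPA preincubated 10 min at RT with compound (up to 57.5 uM final), then substrate plus GAPDH/TPI/NAD/arsenate coupling and diaphorase/resazurin added. Fluorescence read after 20 min at RT, 525/598 nm.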
LmPK inh = blocks Leishmania mexicana pyruvate kinase activity; Q27686; purified LmPK, Kinase-Glo ATP luminescence, 1 h; Potency, µM (highest dose often 57.5 µM), for the others: top-dose activity change, negative = inhibition, usual class: inhibitors; 290,000 compounds, 0.37% hits; AID 1721; also: potency is read from the fitted curve at half-maximal effect; % is scaled to controls: 0 for no effect and ±100 for the full control effect
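Purified LmPK (0.1 nM) with 0.5 mM PEP and 0.1 mM ADP in imidazole buffer pH 7.2 with MgCl2/KCl, 1 h at room temperature. ATP formed was read by luciferase luminescence and normalized to no-enzyme and uninhibited controls.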
* marks the source's active call; other numbers are inactive results; [ ] = remark or other dose. The full list was thinned out, with hits kept by preference. Unless noted, calls follow the shape of the dose curve; as a rule, active = well fitted curve in the direction sought with a large enough effect; inconclusive = small, poorly fitted or top-dose-only effect, or another doubt; inactive = no such curve, though single readings can be large; an effect the other way counts as inactive or inconclusive.

`CSC(=CC(=O)c1ccc(F)cc1)SC` gave TbPYK inhibitor -1.0%, RE007 growth inh -22.8%, CHX counter 26.2*, Shiga toxin inh 18.3, FBPA Giardia inh -8.9% and LmPK inh -11.4%.
Screening O=C(c1ccc(F)cc1)N1CCN(c2ccccn2)CC1 returned TbPYK inhibitor -9.3%, RE007 growth inh -6.5%, CHX counter 1.4, FBPA Giardia inh -1.0% and LmPK inh 3.9%.
Cc1csc(NC(=O)c2cc(C)nc3ccccc23)n1 was read as TbPYK inhibitor -0.3%, RE007 growth inh -1.9%, CHX counter -2.2, Shiga toxin inh -6.7, FBPA Giardia inh -6.5% and LmPK inh 6.5%.
O=C1COc2ccc(C(=O)COC(=O)c3ccc([N+](=O)[O-])cc3Cl)cc2N1 was read as TbPYK inhibitor -4.0% and RE007 growth inh 6.9%.
`C/C(=N\NC(=O)c1c(Cl)c(C)nn1C)c1ccc(NC(=O)c2ccncc2)cc1` gave TbPYK inhibitor -1.3%, RE007 growth inh 10.4%, CHX counter 12.5*, Shiga toxin inh 26.2, FBPA Giardia inh 0.1% and LmPK inh 0.9%.
`COc1ccc2oc(=N)c(C(=O)Nc3cccc(C)c3C)cc2c1` gave TbPYK inhibitor -2.4%, RE007 growth inh 0.9%, CHX counter 30.4*, Shiga toxin inh 49.3*, FBPA Giardia inh 4.1% and LmPK inh -4.5%.
CCOc1cc(C2CC(=O)N3CN(C4CCCCC4)CSC3=C2C#N)ccc1O (configuration not stated) was read as TbPYK inhibitor inconclusive, RE007 growth inh -8.3%, CHX counter -3.0, Shiga toxin inh -8.0, FBPA Giardia inh 0.792µM* and LmPK inh -23.8%.
Screening CCN(CC)Cc1cc(C(=O)O)c(C)o1 returned TbPYK inhibitor 8.6%, RE007 growth inh 10.0%, CHX counter 13.4*, Shiga toxin inh 53.3*, FBPA Giardia inh 2.2% and LmPK inh 2.5%.
CC(=O)OC1C=C[C@@H](OC(C)=O)C1 (some centres not stated) was read as CHX counter -1.8, Shiga toxin inh 22.7 and FBPA Giardia inh 6.6%.
`NC(=O)c1cccc(-c2cc(Nc3ccc(OC(F)(F)F)cc3)ncn2)c1` gave TbPYK inhibitor 0.1%, RE007 growth inh 1.8%, CHX counter 13.3*, Shiga toxin inh 25.8, FBPA Giardia inh -9.4% and LmPK inh 5.2%.
For COc1ccccc1-c1nc(SCC(=O)Nc2ccc(C)c(C)c2)n[nH]1 the results were TbPYK inhibitor -1.0%.
Screening COCCn1c(SCC(=O)Nc2cc(C)on2)nnc1-c1ccccc1 returned TbPYK inhibitor 0.0%, RE007 growth inh -8.0%, CHX counter -4.2, Shiga toxin inh -8.4, FBPA Giardia inh -5.8% and LmPK inh 2.8%.
CCc1ccc2oc(C(=O)NCc3ccncc3)c(C)c2c1 was read as TbPYK inhibitor 0.3%, RE007 growth inh 7.8%, CHX counter 21.9*, Shiga toxin inh 50.3*, FBPA Giardia inh 6.7% and LmPK inh -3.3%.
Screening NS(=O)(=O)c1ccc(CCNC(=O)c2cnccn2)cc1 returned TbPYK inhibitor 2.6%, RE007 growth inh 1.2%, CHX counter 3.4, Shiga toxin inh -1.7, FBPA Giardia inh 0.8% and LmPK inh 0.1%.
For O=C(CSc1ccc(-c2cccc([N+](=O)[O-])c2)nn1)N1CCCC1 the results were TbPYK inhibitor 0.1%, RE007 growth inh -6.2%, CHX counter 30.2, Shiga toxin inh 25.2, FBPA Giardia inh 5.6% and LmPK inh -0.1%[11.5 µM].
For CCNc1ccccc(C(=O)/C=C/c2ccc3c(c2)OCO3)c1=O the results were TbPYK inhibitor -18.2%, RE007 growth inh -17.2%, CHX counter 23.7*, Shiga toxin inh 54.4, FBPA Giardia inh inconclusive and LmPK inh -2.7%.
For COc1cccc(Cn2c(=O)n(-c3cccc(Cl)c3C)c(=O)c3c4c(sc32)CN(C(C)=O)CC4)c1 the results were TbPYK inhibitor 0.5%.
`CCN1C(=NCC(C)C)N[C@@H](c2cccc(C(F)(F)F)c2)C(C(=O)OC)=C1C` gave TbPYK inhibitor -0.6%, RE007 growth inh -16.1%, CHX counter -3.0, Shiga toxin inh -8.2, FBPA Giardia inh 22.6% and LmPK inh -7.9%.
`COc1ncccc1-c1cc2nc(NCCCN(C)C)n(C)c(=O)c2s1` gave TbPYK inhibitor 5.2% and RE007 growth inh -16.0%.
CCCCN(C)C(=O)CCCc1c[nH]c2ccccc12 was read as TbPYK inhibitor -6.3%, RE007 growth inh 0.1%, CHX counter 17.5*, Shiga toxin inh 42.3*, FBPA Giardia inh 0.6% and LmPK inh 7.9%.
`COC(=O)c1cc(=O)c(O)c2c(O)c(O)ccc2c1` gave FBPA Giardia inh 5µM*.
For O=C(NCc1ccco1)c1noc2c1CCCCC2 the results were TbPYK inhibitor 1.6%, RE007 growth inh 5.6%, CHX counter 33.0*, Shiga toxin inh 39.9*, FBPA Giardia inh -4.3% and LmPK inh -2.6%.
`c1ccc2c(c1)Nc1cc3ccccc3cc1O2` gave TbPYK inhibitor 3.6% and RE007 growth inh 10.5%.
`COc1ccc(C(=O)N2CCCC(Nc3ccc(F)cc3)C2)cc1F` (configuration not stated) gave TbPYK inhibitor -5.7%, RE007 growth inh 2.7%, CHX counter -1.9, Shiga toxin inh -7.5, FBPA Giardia inh 13.9% and LmPK inh 2.1%.
`CC(C)c1cc(C(=O)Nc2cc(Cl)ccc2O)no1` gave TbPYK inhibitor -3.9%, RE007 growth inh -1.3%, CHX counter 67.9*, Shiga toxin inh 142.8*, FBPA Giardia inh -20.0% and LmPK inh -1.8%.
For COc1cccc(C2/C(=C(\O)c3ccc4c(c3)OCCO4)C(=O)C(=O)N2Cc2cccnc2)c1 (configuration not stated) the results were TbPYK inhibitor -2.2%, RE007 growth inh 4.7%, CHX counter 8.6, Shiga toxin inh 3.6 and LmPK inh -2.1%.
CCn1cc([N+](=O)[O-])c(C(=O)Nc2nc3ccc(OC)cc3s2)n1 was read as TbPYK inhibitor 2.9%, RE007 growth inh -5.3%, CHX counter 15.0*, Shiga toxin inh 40.9, FBPA Giardia inh 18.3% and LmPK inh 1.0%.
For COc1ccc(OC)c(/C=N/N=C(\N)c2nonc2N)c1 the results were TbPYK inhibitor -1.0%, RE007 growth inh 1.5%, CHX counter 38.0*, Shiga toxin inh 59.1*, FBPA Giardia inh 1.9% and LmPK inh 0.1%.
CC(=O)Nc1ccc(/C=C/c2ccc3c([N+](=O)[O-])cccc3n2)cc1 was read as TbPYK inhibitor 3.5%, RE007 growth inh -15.5%, CHX counter 32.9*, Shiga toxin inh 69.6*, FBPA Giardia inh -5.9% and LmPK inh 4.5%.

Screening results as filed in PubChem.
